# Measured values taken from the supplement of paper PMC11001985.
# A number with no mark means an inactive call.
# Compound: C#CCNC(=O)CCSSCCC(=O)NCCc1ccc(C=O)c(C=O)c1
# Assay: lysine labeling ratio R10:1 (500 µM / 50 µM probe), SILAC-ABPP in living cells; higher = lower intrinsic lysine reactivity toward the probe, active = 2 or less
# Details: HeLa; probe concentrations 500 vs 50 µM
# Summary of the method: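 SILAC light and heavy living HeLa cells in PBS at room temperature were labelled with 50 µM or 500 µM of an alkyne-tagged, disulfide-linked lysine probe, with forward and reverse label swaps. Mixed lysates were clicked to biotin-azide, trypsin-digested, captured on neutravidin, DTT-released, alkylated and analysed by LC-MS/MS on a TIMS-TOF Pro. R is the filtered median high-probe/low-probe MS1 peptide ratio per lysine, then the median across forward and reverse replicates. Ratios are capped at 20.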
# Chain of UniProt Q13813 (Q13813 whole entry): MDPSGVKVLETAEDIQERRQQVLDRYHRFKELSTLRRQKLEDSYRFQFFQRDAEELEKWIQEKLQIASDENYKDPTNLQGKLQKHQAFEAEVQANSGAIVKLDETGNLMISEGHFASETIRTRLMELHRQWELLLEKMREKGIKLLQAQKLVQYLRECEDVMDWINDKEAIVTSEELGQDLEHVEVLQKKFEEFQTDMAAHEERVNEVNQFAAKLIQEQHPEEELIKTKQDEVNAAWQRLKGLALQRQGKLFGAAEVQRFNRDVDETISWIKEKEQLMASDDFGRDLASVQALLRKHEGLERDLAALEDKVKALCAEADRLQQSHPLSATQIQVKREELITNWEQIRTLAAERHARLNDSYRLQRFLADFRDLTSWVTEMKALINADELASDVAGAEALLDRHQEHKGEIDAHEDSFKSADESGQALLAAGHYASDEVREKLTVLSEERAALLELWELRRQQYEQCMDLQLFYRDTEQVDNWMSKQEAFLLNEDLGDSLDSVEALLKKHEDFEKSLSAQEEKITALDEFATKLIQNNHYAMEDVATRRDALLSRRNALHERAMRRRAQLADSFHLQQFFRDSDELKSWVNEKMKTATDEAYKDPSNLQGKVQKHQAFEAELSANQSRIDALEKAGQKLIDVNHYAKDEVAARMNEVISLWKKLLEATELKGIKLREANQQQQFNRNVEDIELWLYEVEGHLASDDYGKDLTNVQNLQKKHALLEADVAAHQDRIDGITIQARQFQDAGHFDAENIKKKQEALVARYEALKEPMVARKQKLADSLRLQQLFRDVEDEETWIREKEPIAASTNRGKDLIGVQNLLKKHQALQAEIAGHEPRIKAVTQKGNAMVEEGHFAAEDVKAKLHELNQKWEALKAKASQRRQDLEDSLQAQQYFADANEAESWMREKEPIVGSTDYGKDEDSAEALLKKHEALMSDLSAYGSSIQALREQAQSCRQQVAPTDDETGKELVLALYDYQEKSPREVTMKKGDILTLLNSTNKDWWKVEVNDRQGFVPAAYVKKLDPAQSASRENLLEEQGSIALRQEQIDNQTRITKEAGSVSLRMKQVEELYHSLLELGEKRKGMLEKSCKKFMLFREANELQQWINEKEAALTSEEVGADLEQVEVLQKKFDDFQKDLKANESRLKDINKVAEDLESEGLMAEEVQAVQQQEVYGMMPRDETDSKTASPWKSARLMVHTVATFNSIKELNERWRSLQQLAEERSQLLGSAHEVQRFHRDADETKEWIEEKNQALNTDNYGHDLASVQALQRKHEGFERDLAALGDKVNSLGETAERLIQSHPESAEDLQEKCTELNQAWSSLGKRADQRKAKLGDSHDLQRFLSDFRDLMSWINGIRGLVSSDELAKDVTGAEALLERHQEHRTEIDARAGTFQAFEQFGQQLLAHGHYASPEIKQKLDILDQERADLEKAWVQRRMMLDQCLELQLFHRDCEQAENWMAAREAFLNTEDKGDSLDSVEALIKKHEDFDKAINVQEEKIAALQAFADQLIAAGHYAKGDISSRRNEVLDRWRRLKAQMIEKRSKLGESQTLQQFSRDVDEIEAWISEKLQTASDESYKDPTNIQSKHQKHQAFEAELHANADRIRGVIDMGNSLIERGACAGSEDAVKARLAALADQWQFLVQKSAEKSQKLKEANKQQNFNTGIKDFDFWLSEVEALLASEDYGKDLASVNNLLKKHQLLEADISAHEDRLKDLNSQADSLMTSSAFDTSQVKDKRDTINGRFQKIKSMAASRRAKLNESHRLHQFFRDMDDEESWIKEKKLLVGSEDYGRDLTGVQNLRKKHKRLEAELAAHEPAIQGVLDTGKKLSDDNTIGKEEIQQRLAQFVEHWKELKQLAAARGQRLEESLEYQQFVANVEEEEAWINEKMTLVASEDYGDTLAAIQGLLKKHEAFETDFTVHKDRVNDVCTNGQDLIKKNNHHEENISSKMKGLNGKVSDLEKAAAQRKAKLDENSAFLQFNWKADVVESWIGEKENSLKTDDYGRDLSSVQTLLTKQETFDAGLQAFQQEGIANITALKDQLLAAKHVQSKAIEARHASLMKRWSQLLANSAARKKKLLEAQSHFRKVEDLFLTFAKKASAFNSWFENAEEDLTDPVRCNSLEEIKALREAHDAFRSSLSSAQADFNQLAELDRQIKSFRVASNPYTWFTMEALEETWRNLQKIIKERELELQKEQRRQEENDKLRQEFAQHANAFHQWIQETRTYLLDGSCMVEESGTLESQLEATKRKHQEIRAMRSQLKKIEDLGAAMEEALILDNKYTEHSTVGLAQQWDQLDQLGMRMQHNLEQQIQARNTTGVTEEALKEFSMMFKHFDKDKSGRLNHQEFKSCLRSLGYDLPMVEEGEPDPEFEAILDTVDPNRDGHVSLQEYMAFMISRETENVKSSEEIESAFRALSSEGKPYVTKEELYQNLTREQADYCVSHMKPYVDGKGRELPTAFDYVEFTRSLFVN
# Chain of UniProt O60245 (O60245 whole entry): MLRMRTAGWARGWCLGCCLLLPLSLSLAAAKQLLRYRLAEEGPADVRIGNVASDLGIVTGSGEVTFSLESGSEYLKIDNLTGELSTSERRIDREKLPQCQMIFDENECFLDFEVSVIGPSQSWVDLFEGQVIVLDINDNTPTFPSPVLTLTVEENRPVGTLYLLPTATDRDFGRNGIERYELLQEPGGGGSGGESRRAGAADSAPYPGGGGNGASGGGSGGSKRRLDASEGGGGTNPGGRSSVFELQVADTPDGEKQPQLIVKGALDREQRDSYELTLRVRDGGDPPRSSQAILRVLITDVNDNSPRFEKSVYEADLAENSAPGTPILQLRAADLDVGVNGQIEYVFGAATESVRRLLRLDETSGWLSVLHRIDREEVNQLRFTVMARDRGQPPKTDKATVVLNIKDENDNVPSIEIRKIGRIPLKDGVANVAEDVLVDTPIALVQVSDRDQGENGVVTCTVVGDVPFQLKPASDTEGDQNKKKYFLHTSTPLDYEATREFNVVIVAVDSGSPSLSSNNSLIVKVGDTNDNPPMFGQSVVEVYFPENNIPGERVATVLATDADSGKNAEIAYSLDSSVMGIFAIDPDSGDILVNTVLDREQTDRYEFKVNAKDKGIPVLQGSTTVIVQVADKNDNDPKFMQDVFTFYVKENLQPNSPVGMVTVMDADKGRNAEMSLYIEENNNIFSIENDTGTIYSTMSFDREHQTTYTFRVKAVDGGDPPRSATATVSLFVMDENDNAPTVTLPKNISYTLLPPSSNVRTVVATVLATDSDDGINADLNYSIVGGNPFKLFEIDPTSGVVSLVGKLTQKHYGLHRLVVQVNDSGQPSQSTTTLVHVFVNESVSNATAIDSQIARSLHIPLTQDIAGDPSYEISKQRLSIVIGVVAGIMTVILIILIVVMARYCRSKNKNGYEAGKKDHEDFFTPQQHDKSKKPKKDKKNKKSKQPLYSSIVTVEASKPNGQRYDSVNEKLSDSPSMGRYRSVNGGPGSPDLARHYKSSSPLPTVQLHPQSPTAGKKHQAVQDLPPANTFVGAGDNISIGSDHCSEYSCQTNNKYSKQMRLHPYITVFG
# Chain of UniProt Q5T9A4 (Q5T9A4 whole entry): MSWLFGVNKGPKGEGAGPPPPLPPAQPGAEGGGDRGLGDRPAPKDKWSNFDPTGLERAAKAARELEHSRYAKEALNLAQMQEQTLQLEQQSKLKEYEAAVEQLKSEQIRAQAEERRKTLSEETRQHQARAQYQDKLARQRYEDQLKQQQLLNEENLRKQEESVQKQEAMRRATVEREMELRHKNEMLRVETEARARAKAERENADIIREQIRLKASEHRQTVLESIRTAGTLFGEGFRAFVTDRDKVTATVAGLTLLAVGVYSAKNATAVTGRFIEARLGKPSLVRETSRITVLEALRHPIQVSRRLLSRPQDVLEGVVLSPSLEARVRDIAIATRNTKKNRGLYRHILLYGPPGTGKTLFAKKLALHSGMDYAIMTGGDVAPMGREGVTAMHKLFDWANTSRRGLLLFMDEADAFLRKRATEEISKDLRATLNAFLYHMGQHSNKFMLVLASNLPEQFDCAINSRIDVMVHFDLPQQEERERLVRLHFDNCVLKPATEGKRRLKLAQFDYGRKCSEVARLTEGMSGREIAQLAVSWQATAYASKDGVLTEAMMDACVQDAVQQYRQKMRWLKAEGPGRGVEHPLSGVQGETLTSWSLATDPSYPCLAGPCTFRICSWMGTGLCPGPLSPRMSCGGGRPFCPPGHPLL
# Chain of UniProt P14625 (P14625 whole entry): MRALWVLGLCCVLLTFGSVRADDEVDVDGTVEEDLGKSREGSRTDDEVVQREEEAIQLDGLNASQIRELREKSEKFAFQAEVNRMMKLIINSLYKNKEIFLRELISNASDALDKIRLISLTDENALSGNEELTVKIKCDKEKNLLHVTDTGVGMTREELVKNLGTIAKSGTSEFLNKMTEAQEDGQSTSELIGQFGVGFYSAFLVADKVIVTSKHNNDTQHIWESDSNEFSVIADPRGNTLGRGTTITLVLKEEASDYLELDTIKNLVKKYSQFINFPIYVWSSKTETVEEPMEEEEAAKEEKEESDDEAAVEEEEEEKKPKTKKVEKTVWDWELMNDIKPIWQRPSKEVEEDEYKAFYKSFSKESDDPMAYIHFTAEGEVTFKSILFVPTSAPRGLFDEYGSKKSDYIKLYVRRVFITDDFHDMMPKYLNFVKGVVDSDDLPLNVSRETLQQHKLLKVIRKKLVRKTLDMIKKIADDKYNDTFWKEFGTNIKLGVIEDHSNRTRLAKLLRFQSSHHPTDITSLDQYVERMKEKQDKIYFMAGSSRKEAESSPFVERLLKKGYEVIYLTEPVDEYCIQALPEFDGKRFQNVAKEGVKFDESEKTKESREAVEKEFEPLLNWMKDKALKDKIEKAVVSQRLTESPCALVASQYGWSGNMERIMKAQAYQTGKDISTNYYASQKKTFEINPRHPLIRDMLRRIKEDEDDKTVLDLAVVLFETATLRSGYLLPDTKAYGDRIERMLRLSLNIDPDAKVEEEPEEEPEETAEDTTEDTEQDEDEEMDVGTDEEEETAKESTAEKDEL
row,Target,lysine labeling ratio R10:1
1,UniProt O60245 (lysine site: K310),2.88
2,P30462 (lysine site: K267) (UniProt P01889),2.91
3,NECTIN3 (lysine site: K301) (UniProt Q9NQS3),1.83 (active)
4,SEMA3C (lysine site: K431) (UniProt Q99985),2.67
5,FAS (lysine site: K126) (UniProt P25445),2.16
6,SPTAN1 (lysine site: K803) (UniProt Q13813),1.86 (active)
7,IGF2R (lysine site: K1230) (UniProt P11717),1.74 (active)
8,UniProt P62805 (lysine site: K13),2.71
9,CCT4 (lysine site: K42) (UniProt P50991),4.65
10,AHCY (lysine site: K204) (UniProt P23526),1.25 (active)
11,RTN4 (lysine site: K1104) (UniProt Q9NQC3),1.32 (active)
12,IMPDH2 (lysine site: K134) (UniProt P12268),2.5
13,ATAD3B (lysine site: K281) (UniProt Q5T9A4),12.6
14,LNPEP (lysine site: K923) (UniProt Q9UIQ6),5.14
15,HSP90B1 (lysine site: K547) (UniProt P14625),3.04
16,FLNB (lysine site: K976) (UniProt O75369),1.86 (active)
17,TGFBI (lysine site: K53) (UniProt Q15582),1.28 (active)
18,MCAM (lysine site: K185) (UniProt P43121),3.4
19,UniProt P62913 (lysine site: K52),2.77
20,NUCB1 (lysine site: K177) (UniProt Q02818),1.71 (active)
21,UniProt P83731 (lysine site: K97),1.9 (active)
22,ITGA3 (lysine site: K407) (UniProt P26006),2.96
23,LAMC1 (lysine site: K1329) (UniProt P11047),1.2 (active)
